What follows are sequences tested against ANAPC5 (assay: pooled miR-30 sensor sort-seq; sequence = guide strand). Conditions: shRNA.
Sequence TTGTTTTGTGAACCTCTGGTTC has a sensor-assay potency score (higher = more potent) of -0.673.
With TTTTTGATCACATAACATCCAT the sensor-assay potency score (higher = more potent) was 0.00973.
Sequence TACACTTGTTTTGTGAACCTCT has a sensor-assay potency score (higher = more potent) of 0.756.
In the case of TTTTGATCACATAACATCCATA, the sensor-assay potency score (higher = more potent) is reported as -1.19.

What follows are sequences tested against ANGPTL1 in the same assay as above. Conditions: shRNA.
For TAGACTTTTTTATCACTCCAGT, the sensor-assay potency score (higher = more potent) was -0.73.
Work on TAATTTTGAATTGTCCACCTCT yielded a sensor-assay potency score (higher = more potent) of 0.889.
TTTTGCTTGCTGACAGTCTTTG was tested, and the sensor-assay potency score (higher = more potent) was -0.992.
Work on TTTAATGGTACTTGCATCTTGC yielded a sensor-assay potency score (higher = more potent) of 0.613.
TTGATTGCTAAGCATATAGATA gave a sensor-assay potency score (higher = more potent) of -1.25.
Work on TTAAATCTCTGGGATAACCTGG yielded a sensor-assay potency score (higher = more potent) of -0.522.
With ATAACTTGTAATTATCTTGATT the sensor-assay potency score (higher = more potent) was -0.722.
Sequence TAAATTGTTAAGTATCTTGAAC has a sensor-assay potency score (higher = more potent) of -0.687.
TTGCAGAACATCTATCTCCCGC gave a sensor-assay potency score (higher = more potent) of 0.289.
TCCATCTACATCCACCACCAGT was tested, and the sensor-assay potency score (higher = more potent) was -1.83.
Work on TATAGAGTTGAGTAACACGAGA yielded a sensor-assay potency score (higher = more potent) of -1.16.

Each sequence was assayed against ANGPTL3 in the same assay as above. Conditions: shRNA.
TATAACATCACAGTAGACATGA was tested, and the sensor-assay potency score (higher = more potent) was 0.929.
In the case of TTGACTTGTAGTTTATATGTAG, the sensor-assay potency score (higher = more potent) is reported as 0.386.
TTAATGTCCATGGACTACCTGA was tested, and the sensor-assay potency score (higher = more potent) was -0.665.
TAATGTTTGTTGTCTTTCCAGT gave a sensor-assay potency score (higher = more potent) of -0.418.
In the case of TTACATCGTCTAACATAGCAAA, the sensor-assay potency score (higher = more potent) is reported as -1.16.
For TCGTCTAACATAGCAAATCTTG, the sensor-assay potency score (higher = more potent) was -1.34.
TTGAATACTAGTCCTTCTGAGC gave a sensor-assay potency score (higher = more potent) of -0.706.
Sequence TAGAATTTTTTCTTCTAGGAGG has a sensor-assay potency score (higher = more potent) of -0.766.
For TTTATATGTAGTTCTTCTCAGT, the sensor-assay potency score (higher = more potent) was -0.38.
With TTATAGAGTATAACCTTCCATT the sensor-assay potency score (higher = more potent) was -0.924.
With TTTGTGATCCATCTATTCGATG the sensor-assay potency score (higher = more potent) was -1.29.
Work on TTCTTTTATTTGACTATGCTGT yielded a sensor-assay potency score (higher = more potent) of -0.537.

What follows are sequences tested against ANG in the same assay as above. Conditions: shRNA.
For TTCACAAGCAACAACAACGTTT, the sensor-assay potency score (higher = more potent) was -0.418.
TGGTTTGGCATCATAGTGCTGG showed a sensor-assay potency score (higher = more potent) of -0.375.
AAGACTTGCTTATTCTTAGGTT showed a sensor-assay potency score (higher = more potent) of 0.22.
Work on TTGCCATGAATAAATGTGTTGA yielded a sensor-assay potency score (higher = more potent) of -0.499.
In the case of TCACAAGCAACAACAACGTTTC, the sensor-assay potency score (higher = more potent) is reported as -0.587.
TAGCTTGCAAGTGGTGACCTGG gave a sensor-assay potency score (higher = more potent) of -0.539.
Work on TTGTTTTCACAGATGGCCTTGA yielded a sensor-assay potency score (higher = more potent) of 0.228.
For TTTGGCATCATAGTGCTGGGTC, the sensor-assay potency score (higher = more potent) was 0.651.
Sequence TTGTTGCCATGAATAAATGTGT has a sensor-assay potency score (higher = more potent) of -0.656.
For TGTGTACCTGGAGTTATCCTGA, the sensor-assay potency score (higher = more potent) was 0.329.
Sequence TTCTTAGGTTTTCTCTGTGAGG has a sensor-assay potency score (higher = more potent) of -0.88.
In the case of TTAGGTTTTCTCTGTGAGGGTT, the sensor-assay potency score (higher = more potent) is reported as 0.674.
TTTCTCTGTGAGGGTTTCCATT showed a sensor-assay potency score (higher = more potent) of -0.964.

Reference: the OligoGym collection
